Results reported in PubChem BioAssay.
Active and inactive are the calls of the source.

Key:
[1] = test system: PRMT1 (protein arginine N-methyltransferase 1); assay: PRMT1 binders on small-molecule microarrays, primary screen, biochemical, small-molecule microarray, 635 nm fluorescence (AID 1088); settings: small-molecule microarray binding, higher = more signal;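 further: binding of Prmt1 protein to compounds spotted on small-molecule microarray slides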
[2] = yeast growth modulation, basal conditions, primary screen, YJM789 clinical isolate, OD600, 24 h (AID 1089);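 further: growth of clinical yeast isolate S. cerevisiae YJM 789 seeded 1000 cells per well; test concentration not given here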; settings: S. cerevisiae YJM789 growth, higher = more signal, called active from +8 up or from −8 down
[3] = fission yeast growth modulation, primary screen, strain 972, OD600, 24 h, no modulator (AID 1090);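 further: basal condition with compound alone and no growth modifier present; test concentration not given here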; settings: S. pombe 972 growth, higher = more signal, called active from +8 up or from −8 down
[4] = S. cerevisiae growth modulation with rapamycin, primary screen, strain BY4716, OD600, 96 h (AID 1091); settings: higher = more signal, called active from +8 up or from −8 down; further: test concentration not given here
[5] = target: Torsin-1A-interacting protein 2 (Homo sapiens) (UniProt Q8NFQ8); assay: LULL1 binders on small-molecule microarray, primary screen, cell lysate, human LULL1 lysate, 635/667 nm fluorescence (AID 1092); settings: hLULL1 lysate binding, 635 nm fluorescence, higher = more signal;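 further: probe is lysate of COS7 cells overexpressing human LULL1; score merges per-feature 667 nm fluorescence with signal-to-noise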
[6] = E. coli growth modulation, two-sided OD650, primary screen, E. coli filamentation project, strain DRC41, 24 h (AID 1093); settings: OD650, 24 h, higher = more signal, called active from +8 up or from −8 down;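 further: MC1000 strain lacking acrAB efflux and sulA so SOS filamentation is blocked; test concentration not given here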
[7] = small-molecule microarray binders of probe aLefty2, primary screen, biochemical, biotinylated probe, 635/667 nm fluorescence (AID 1094); settings: higher = more signal;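 further: score merges spot fluorescence near 667 nm with spot signal-to-noise ratio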
[8] = test system: Noggin (protein binding on small-molecule microarray); assay: Noggin binders on small-molecule microarray, primary screen, biochemical, 635/667 nm fluorescence (AID 1095); settings: 635 nm fluorescence, higher = more signal;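 further: score merges 667 nm feature fluorescence with signal to noise over triplicate slides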
[9] = target: Neurogenic locus notch homolog protein 3 (Homo sapiens) (UniProt Q9UM47); assay: NOTCH3 binders on small-molecule microarray, primary screen, biochemical, 635/667 nm fluorescence (AID 1096); settings: NOTCH3 binding, 635 nm fluorescence, higher = more signal
[10] = small-molecule microarray binders of probe aEGFR, primary screen, biochemical, biotinylated probe, 635/667 nm fluorescence (AID 1097); settings: higher = more signal;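 further: probe is a biotinylated anti-EGFR antibody binding compounds printed on slides; score combines fluorescence near 667 nm and signal to noise of each spot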
[11] = test system: Plasmodium falciparum Sir2 (PF13_0152, Sir2A); assay: pfSir2 binders on small-molecule microarrays, primary screen, biochemical, small-molecule microarray, 635 nm fluorescence (AID 1098); settings: small-molecule microarray binding, fluorescence 635 nm; higher = more signal;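 further: score merges spot fluorescence intensity with its signal-to-noise ratio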
[12] = small-molecule microarray binders of probe aDKK1, primary screen, biochemical, biotinylated probe, 635/667 nm fluorescence (AID 1099); settings: higher = more signal;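 further: score merges 667nm spot fluorescence with signal to noise across triplicate slides; reference of the scale not given here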
[13] = small-molecule microarray binders of probe aCHRDL2, primary screen, biochemical, biotinylated probe, 635/667 nm fluorescence (AID 1100); settings: higher = more signal
[14] = splicing luciferase reporter signal modulators, primary screen, spliceosome inhibition project, cell-based, HEK293, splice +/- reporter (AID 1101); settings: luminescence, 24 h, higher = more signal, called active from +8 up or from −8 down;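 further: HEK293 cells carrying a splicing-competent luciferase reporter gene; test concentration not given here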
[15] = target: Fibroblast growth factor 10 (Homo sapiens) (UniProt O15520); assay: FGF10 binders on small-molecule microarrays, primary screen, biochemical, small-molecule microarray, 635 nm fluorescence (AID 1102); settings: FGF10 binding, fluorescence 635 nm, higher = more signal
[16] = test system: glycogen synthase kinase-3 (GSK3A per assay name; protocol says GSK3B); assay: GSK3 binders on small-molecule microarrays, primary screen, biochemical, small-molecule microarray, 635 nm fluorescence, GSK3A (AID 1103); settings: small-molecule microarray binding, fluorescence 635 nm; higher = more signal; further: the record names both GSK3A and GSK3B
[17] = target: Epidermal growth factor receptor (Homo sapiens) (UniProt P00533); assay: EGFR binders on small-molecule microarrays, primary screen, biochemical, small-molecule microarray, 635 nm fluorescence (AID 1104); settings: EGFR binding, higher = more signal;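 further: score merges 667 nm emission intensity with spot signal to noise over triplicate slides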
[18] = target: Follistatin-related protein 3 (Homo sapiens) (UniProt O95633); assay: FSTL3 binders on small-molecule microarrays, primary screen, biochemical, small-molecule microarray, 635 nm fluorescence (AID 1105); settings: FSTL3 binding, higher = more signal;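 further: score merges emission near 667 nm and signal to noise per printed spot across three slides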
[19] = target: Dickkopf-related protein 1 (Homo sapiens) (UniProt O94907); assay: DKK1 binders on small-molecule microarrays, primary screen, biochemical, small-molecule microarray, 635 nm fluorescence scan (AID 1106); settings: DKK1 binding, higher = more signal;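 further: score merges emission near 667 nm with signal to noise over three replicate slides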
[20] = test system: Inhibin beta A chain (activin A); assay: INHBA (activin A) binders on microarrays, primary screen, biochemical, small-molecule microarray, 635 nm fluorescence scan (AID 1107); settings: small-molecule microarray binding, higher = more signal;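 further: mouse activin A protein probed at 4.33 µg/mL on printed slides; score merges bound-protein fluorescence near 667 nm with spot signal-to-noise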

Torsin-1A-interacting protein 2 (Homo sapiens), sequence (Q8NFQ8 whole entry, looked up): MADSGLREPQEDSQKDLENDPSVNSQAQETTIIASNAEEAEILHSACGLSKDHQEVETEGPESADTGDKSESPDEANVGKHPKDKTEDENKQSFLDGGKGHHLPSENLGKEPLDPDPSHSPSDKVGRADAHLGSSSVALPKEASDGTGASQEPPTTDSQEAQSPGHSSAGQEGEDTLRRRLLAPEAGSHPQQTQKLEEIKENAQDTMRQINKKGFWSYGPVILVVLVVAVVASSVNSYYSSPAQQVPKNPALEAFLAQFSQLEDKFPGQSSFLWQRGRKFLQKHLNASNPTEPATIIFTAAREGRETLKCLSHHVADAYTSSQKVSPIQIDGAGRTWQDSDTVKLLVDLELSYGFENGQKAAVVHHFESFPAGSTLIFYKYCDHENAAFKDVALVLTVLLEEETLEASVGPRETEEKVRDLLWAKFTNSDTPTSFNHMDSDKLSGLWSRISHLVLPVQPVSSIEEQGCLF
Fibroblast growth factor 10 (Homo sapiens), sequence (O15520 whole entry, looked up): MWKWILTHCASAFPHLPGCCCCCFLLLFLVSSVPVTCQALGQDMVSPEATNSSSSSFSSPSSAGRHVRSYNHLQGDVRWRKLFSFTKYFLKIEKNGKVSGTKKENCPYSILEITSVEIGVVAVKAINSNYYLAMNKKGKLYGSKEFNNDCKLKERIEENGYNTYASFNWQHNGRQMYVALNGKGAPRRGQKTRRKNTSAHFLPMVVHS
Follistatin-related protein 3 (Homo sapiens), sequence (O95633 whole entry, looked up): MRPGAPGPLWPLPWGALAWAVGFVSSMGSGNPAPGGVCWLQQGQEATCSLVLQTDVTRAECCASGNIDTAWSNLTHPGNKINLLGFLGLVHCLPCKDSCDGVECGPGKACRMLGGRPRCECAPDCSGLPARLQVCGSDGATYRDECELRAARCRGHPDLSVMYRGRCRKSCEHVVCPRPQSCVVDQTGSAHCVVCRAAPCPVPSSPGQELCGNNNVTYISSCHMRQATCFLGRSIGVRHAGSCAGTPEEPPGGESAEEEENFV
Epidermal growth factor receptor (Homo sapiens), sequence (P00533 whole entry, looked up): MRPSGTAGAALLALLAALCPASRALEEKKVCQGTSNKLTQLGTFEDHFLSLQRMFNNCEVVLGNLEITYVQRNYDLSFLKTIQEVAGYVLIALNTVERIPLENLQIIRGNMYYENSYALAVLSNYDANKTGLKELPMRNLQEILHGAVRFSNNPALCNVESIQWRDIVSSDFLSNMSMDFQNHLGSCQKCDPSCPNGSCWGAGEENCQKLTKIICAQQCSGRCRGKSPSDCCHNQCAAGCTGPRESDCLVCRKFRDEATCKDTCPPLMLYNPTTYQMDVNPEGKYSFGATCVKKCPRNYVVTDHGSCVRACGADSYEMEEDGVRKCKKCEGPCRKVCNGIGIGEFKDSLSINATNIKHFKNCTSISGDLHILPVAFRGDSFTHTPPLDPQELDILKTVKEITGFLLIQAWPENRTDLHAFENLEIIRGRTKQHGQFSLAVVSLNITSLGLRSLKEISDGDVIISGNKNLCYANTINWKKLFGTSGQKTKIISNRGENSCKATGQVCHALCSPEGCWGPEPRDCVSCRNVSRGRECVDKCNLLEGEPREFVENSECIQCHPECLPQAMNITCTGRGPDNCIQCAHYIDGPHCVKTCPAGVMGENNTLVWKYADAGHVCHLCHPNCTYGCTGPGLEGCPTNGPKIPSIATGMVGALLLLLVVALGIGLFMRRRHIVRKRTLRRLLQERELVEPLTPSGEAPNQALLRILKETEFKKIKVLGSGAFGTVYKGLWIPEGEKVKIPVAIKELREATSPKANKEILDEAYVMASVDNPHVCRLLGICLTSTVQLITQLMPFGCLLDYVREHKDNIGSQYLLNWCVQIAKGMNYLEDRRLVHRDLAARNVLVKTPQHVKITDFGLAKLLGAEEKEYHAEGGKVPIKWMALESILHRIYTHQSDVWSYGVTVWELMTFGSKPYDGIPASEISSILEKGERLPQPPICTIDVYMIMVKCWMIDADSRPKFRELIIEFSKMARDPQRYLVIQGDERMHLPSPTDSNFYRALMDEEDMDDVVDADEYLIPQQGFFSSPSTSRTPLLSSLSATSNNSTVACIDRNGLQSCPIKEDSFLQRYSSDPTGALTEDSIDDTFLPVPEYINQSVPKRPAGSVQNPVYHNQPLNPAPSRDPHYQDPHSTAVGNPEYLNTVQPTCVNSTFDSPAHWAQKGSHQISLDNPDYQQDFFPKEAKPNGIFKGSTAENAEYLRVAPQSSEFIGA
Dickkopf-related protein 1 (Homo sapiens), sequence (O94907 whole entry, looked up): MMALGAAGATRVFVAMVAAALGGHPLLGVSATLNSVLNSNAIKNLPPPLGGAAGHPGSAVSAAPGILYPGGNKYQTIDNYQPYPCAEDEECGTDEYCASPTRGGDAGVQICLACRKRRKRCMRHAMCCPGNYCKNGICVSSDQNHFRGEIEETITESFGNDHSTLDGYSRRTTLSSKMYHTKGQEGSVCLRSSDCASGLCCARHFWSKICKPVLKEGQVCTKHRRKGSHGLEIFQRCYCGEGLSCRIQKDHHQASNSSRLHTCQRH
Neurogenic locus notch homolog protein 3 (Homo sapiens), sequence (Q9UM47 whole entry, looked up): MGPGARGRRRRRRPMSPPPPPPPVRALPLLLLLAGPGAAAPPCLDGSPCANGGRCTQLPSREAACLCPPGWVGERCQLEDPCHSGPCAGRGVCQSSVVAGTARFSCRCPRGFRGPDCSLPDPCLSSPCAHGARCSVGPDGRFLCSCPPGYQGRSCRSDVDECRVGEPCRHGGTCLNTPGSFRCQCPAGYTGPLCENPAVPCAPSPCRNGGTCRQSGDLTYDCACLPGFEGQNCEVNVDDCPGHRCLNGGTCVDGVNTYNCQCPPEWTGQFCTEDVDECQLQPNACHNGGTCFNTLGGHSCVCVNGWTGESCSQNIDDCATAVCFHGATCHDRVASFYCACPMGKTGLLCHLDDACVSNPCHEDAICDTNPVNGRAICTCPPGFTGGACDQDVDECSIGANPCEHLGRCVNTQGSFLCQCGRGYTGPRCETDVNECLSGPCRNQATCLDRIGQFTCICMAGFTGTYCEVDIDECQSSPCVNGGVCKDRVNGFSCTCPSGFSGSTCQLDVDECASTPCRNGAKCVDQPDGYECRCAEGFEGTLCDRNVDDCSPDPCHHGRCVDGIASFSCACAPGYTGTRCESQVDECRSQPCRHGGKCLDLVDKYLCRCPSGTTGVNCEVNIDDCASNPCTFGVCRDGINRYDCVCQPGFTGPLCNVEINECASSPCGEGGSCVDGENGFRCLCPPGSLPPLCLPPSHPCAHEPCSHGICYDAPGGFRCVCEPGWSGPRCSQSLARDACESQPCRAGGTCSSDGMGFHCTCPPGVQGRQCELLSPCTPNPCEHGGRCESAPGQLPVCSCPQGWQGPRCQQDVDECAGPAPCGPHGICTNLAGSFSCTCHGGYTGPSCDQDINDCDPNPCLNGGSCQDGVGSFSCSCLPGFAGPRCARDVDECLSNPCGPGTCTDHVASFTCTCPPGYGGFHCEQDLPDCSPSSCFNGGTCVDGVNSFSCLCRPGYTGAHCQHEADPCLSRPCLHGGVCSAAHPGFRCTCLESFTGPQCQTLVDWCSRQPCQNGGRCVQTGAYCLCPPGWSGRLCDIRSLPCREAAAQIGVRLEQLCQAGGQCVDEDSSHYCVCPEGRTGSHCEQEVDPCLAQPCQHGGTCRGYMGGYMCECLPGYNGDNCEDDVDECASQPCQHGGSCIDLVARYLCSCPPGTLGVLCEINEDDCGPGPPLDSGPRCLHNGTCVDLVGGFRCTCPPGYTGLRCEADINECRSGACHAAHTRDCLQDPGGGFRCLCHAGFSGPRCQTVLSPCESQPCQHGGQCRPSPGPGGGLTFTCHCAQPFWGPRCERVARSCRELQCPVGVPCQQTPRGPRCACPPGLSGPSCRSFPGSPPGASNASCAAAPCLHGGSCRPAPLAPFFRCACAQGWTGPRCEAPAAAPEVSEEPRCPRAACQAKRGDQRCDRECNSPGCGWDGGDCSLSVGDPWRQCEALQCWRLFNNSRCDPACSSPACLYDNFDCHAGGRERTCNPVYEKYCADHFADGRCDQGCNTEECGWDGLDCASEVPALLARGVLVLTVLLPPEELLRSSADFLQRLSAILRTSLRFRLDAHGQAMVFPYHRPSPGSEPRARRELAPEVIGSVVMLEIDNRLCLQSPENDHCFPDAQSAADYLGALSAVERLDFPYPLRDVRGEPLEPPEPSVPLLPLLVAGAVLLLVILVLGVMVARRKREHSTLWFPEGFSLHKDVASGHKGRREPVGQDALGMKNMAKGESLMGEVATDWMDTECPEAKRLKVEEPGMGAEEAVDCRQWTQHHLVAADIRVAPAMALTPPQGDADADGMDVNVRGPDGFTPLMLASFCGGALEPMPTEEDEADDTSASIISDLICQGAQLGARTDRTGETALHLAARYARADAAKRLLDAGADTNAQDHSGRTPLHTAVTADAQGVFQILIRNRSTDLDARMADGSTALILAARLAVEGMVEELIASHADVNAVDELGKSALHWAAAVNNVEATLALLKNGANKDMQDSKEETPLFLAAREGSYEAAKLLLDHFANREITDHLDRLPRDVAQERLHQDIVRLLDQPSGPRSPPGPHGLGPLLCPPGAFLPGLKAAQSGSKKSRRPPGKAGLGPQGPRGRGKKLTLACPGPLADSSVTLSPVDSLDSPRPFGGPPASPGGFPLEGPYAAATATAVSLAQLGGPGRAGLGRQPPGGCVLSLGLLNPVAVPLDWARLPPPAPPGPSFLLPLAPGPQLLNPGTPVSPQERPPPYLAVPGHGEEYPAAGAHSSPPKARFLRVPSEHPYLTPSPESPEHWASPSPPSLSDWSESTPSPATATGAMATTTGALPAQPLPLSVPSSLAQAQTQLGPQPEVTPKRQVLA

Row | SMILES | composite z-score [1] | z-score [2] | z-score [3] | z-score [4] | composite z-score [5] | z-score [6] | composite z-score [7] | composite z-score [8] | composite z-score [9] | composite z-score [10] | composite z-score [11] | composite z-score [12] | composite z-score [13] | z-score [14] | composite z-score [15] | composite z-score [16] | composite z-score [17] | composite z-score [18] | composite z-score [19] | composite z-score [20]
1 | C=CCNC(=O)[C@H]1[C@@H]2C(=O)O[C@@H](c3ccccc3)[C@@H](c3ccccc3)N2[C@@H](c2ccc(OCCO)cc2)[C@]12C(=O)N(C(=O)OCCOC)c1ccccc12 | 1.54 | 2.07 (inactive) | 0.0313 (inactive) | 4.62 (inactive) | 3.07 | 0.909 (inactive) | 0.0316 | 1.09 | 1.04 | 0.107 | 1.57 | 0.192 | 0.299 | -1.04 (inactive) | 0.942 | 1.31 | 0.461 | 1.25 | 0.497 | 0.247
2 | [N-]=[N+]=NCc1ccccc1C[C@@]1(C(=O)NCC(O)CO)N=C(c2ccc(OCCCO)cc2)O[C@@H]1c1ccccc1N=[N+]=[N-] (stereo not given in full) | 1.53 | -1.01 (inactive) | -0.348 (inactive) | 1.99 (inactive) | 3.53 | 1.73 (inactive) | 0.36 | 0.633 | 0.618 | 0.118 | 0.991 | 1.03 | 1.38 | 0.561 (inactive) | 1.01 | 0.364 | -0.0087 | 0.348 | -0.504 | 1.2
3 | C=CCNC(=O)[C@@H]1[C@H]2C(=O)O[C@H](c3ccccc3)[C@H](c3ccccc3)N2[C@H](c2ccccc2OCCO)[C@@]12C(=O)N(C(=O)OCCOC)c1ccc(C#CCNC(N)=O)cc12 | 1.46 | 1.11 (inactive) | 0.731 (inactive) | 2.72 (inactive) | 2.85 | -0.395 (inactive) | 0.0395 | 0.61 | 1.12 | 0.0149 | 1.43 | 0.0834 | 0.447 | -0.938 (inactive) | 0.738 | 0.581 | 0.444 | 0.921 | -0.0253 | 0.38
4 | CC(C)(C)OC(=O)CC[C@@]1(C(=O)NCC(O)CO)N=C(c2ccc(OCCCO)cc2)O[C@@H]1c1ccccc1N=[N+]=[N-] (stereo not given in full) | 1.54 | 1.17 (inactive) | -1.74 (inactive) | 4.99 (inactive) | 3.76 | 1.26 (inactive) | 0.247 | 1.04 | 0.626 | 0.0773 | 1.72 | 0.836 | 1.15 | -0.764 (inactive) | 1.36 | -0.454 | -0.468 | 0.114 | 0.311 | 0.906
5 | C=C(CCCC)C(=O)CC[C@H](OC(=O)c1cccnc1)c1ccccc1OCCO | 0.449 | -2.23 (inactive) | -2.01 (inactive) | -1.34 (inactive) | -0.0709 | 0.576 (inactive) | -0.19 | 0.282 | 0.214 | -0.0656 | 0.619 | -0.322 | 0.154 | -0.637 (inactive) | 0.704 | -1.05 | -0.0934 | 0.12 | 0.137 | 1.1
6 | CN(C)C(=O)[C@@]1(Cc2ccccc2)N=C(c2ccc(OCCCO)cc2)O[C@H]1c1ccccc1N=[N+]=[N-] | 1.53 | -2.59 (inactive) | -1.89 (inactive) | 4.73 (inactive) | 3.3 | 0.875 (inactive) | 0.306 | 0.835 | 1.11 | 0.0595 | 1.36 | 0.898 | 0.914 | -1.26 (inactive) | 1.36 | 1.26 | 0.189 | 0.843 | -0.237 | 0.994
7 | Cc1ccc(C(C)CC(O)C2C=CC3C(=O)N(c4ccccc4)C(=O)C3N2Nc2ccc([N+](=O)[O-])cc2)o1 (stereo not given) | 1.55 | 0.0574 (inactive) | 0.593 (inactive) | 1.31 (inactive) | 3.1 | -0.468 (inactive) | 0.157 | 0.181 | 1.1 | 0.0807 | 0.883 | -0.199 | 0.904 | 0.907 (inactive) | 0.938 | 1.27 | 0.152 | 0.904 | 0.0201 | 0.77
8 | CC(C)(C)OC(=O)CC[C@@]1(C(=O)NCCN2CCOCC2)N=C(c2ccc(OCCCO)cc2)O[C@@H]1c1ccccc1N=[N+]=[N-] | 1.45 | -0.174 (inactive) | -0.182 (inactive) | -0.336 (inactive) | 3.09 | -0.115 (inactive) | 0.591 | -0.0404 | 1.11 | 0.171 | 0.739 | 1.04 | 1.21 | -0.744 (inactive) | 1.1 | 0.0778 | 0.0224 | 1.06 | 0.0741 | 1.24
9 | CC(C)(C)OC(=O)CC[C@@]1(C(N)=O)N=C(c2ccc(OCCCO)cc2)O[C@@H]1c1ccccc1 | 1.57 | -0.145 (inactive) | -0.589 (inactive) | -0.399 (inactive) | 3.17 | -0.511 (inactive) | 0.0917 | 0.392 | 0.79 | 0.106 | 1.19 | 0.307 | 0.666 | -0.0742 (inactive) | 0.958 | 1.15 | -0.467 | 0.0089 | -0.534 | 0.557
10 | C#CCN(CC1=CCCCC1)[C@H](c1ccccc1Br)[C@@H](O)Cc1ccccc1 | 0.249 | 0.119 (inactive) | -4.79 (inactive) | -0.655 (inactive) | 1.04 | 1.79 (inactive) | -0.0724 | -0.51 | -0.721 | -0.356 | 1.53 | -0.0907 | 0.979 | -1.37 (inactive) | -1.25 | -0.28 | -1.56 | -1.28 | -1.07 | 0.685
